# Assay results published in PubChem BioAssay.
# The source made the active and inactive calls. Unless noted, the rule behind the calls is not given here.
# Key:
# [1] = test system: Wnt5a (protein binding on small-molecule microarray); test: Wnt5a binders on small-molecule microarray, primary screen, biophysical, 635/667 nm fluorescence (AID 1142); conditions: 635 nm fluorescence, higher = more signal;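 note: fluorescence read at 667 nm with signal to noise per printed feature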
# [2] = cell viability in Huh7 cells, primary screen, cytotoxicity control for HCV replication inhibitor project, CellTiter-Glo luminescence, basal, 48 h (AID 1143); conditions: Huh7 HCV replicon, higher = more signal, called active from +8 up or from −8 down;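 note: Huh7 hepatoma cells carrying a hepatitis C replication reporter with no stimulus; test concentration not given here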
# [3] = P. aeruginosa biofilm formation inhibitors, primary screen, PAO1 strain, BacTiter-Glo luminescence, LB-PBS (AID 1144); conditions: 12 h, higher = more signal
# [4] = CREB reporter modulators without forskolin, primary screen, cell-based, PC12, CRE-LacZ reporter, unstimulated (AID 1145); conditions: no forskolin, luminescence, 4.5 h, higher = more signal, called active from +8 up or from −8 down
# [5] = CREB reporter modulators under forskolin, primary screen, cell-based, PC12, CRE-LacZ reporter, forskolin-stimulated (AID 1146); conditions: luminescence, 4.5 h, higher = more signal, called active from +8 up or from −8 down;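 note: PC12 cells with 6xCRE LacZ reporter stimulated by forskolin 10 µM; beta-galactosidase reporter signal reflecting CREB driven transcription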
# [6] = target: Streptavidin (Streptomyces avidinii) (UniProt P22629); test: streptavidin binders on small-molecule microarray, primary screen, artefact control for SMM compound annotation, biophysical, 635/667 nm fluorescence (AID 1147); conditions: streptavidin binding, higher = more signal;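 note: signal reflects streptavidin binding to arrayed compounds as a control protein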
# [7] = small-molecule binders of probe aInhba, primary screen, biochemical, small-molecule microarray, 635/667 nm fluorescence (AID 1148); conditions: higher = more signal;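 note: score merges 667nm spot fluorescence with signal-to-noise for antibody binding to printed compounds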
# [8] = target: Torsin-1A (Homo sapiens) (UniProt O14656); test: torsin A binders from cell lysate, primary screen, small-molecule microarray, wild-type, 635/667 nm (AID 1149); conditions: COS7 hTOR1A-WT lysate, 635 nm fluorescence, higher = more signal
# [9] = target: Torsin-1A (Homo sapiens) (UniProt O14656); test: small-molecule binders of mutant TOR1A in lysate, primary screen, cell lysate, small-molecule microarray, COS7 lysate, 635/667 nm fluorescence (AID 1150); conditions: COS7 hTOR1A mutant lysate, 635 nm fluorescence, higher = more signal;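 note: score pools 667 nm emission and signal to noise measuring lysate protein binding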
# [10] = test system: Sonic hedgehog protein (Shh); test: small-molecule binders of Shh protein, primary screen, biochemical, small-molecule microarray, 635/667 nm fluorescence (AID 1151); conditions: small-molecule microarray binding, 635 nm fluorescence; higher = more signal;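 note: Shh protein binding to compounds spotted on small-molecule microarray slides; score combines spot fluorescence intensity with signal-to-noise across triplicate slides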
# Sequence of Torsin-1A (Homo sapiens) (O14656 whole entry, looked up): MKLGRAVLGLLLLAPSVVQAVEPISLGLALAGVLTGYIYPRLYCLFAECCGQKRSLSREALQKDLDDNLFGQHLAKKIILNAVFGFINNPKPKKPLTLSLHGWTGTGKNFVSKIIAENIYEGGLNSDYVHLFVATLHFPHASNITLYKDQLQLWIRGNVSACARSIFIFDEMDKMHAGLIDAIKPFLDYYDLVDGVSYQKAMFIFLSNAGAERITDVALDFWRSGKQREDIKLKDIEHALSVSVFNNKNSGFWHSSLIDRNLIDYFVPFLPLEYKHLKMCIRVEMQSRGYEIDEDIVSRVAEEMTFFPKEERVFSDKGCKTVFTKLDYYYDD
# Sequence of Streptavidin (Streptomyces avidinii) (P22629 whole entry, looked up): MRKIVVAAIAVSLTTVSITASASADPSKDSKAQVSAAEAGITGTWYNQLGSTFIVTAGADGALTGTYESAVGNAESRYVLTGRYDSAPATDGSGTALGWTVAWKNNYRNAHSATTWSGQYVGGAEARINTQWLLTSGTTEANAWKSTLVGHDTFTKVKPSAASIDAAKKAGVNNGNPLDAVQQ
Structure (SMILES),composite z-score [1],z-score [2],z-score [3],z-score [4],z-score [5],composite z-score [6],composite z-score [7],composite z-score [8],composite z-score [9],composite z-score [10]
O=C(C=Cc1ccc2c(c1)OCO2)c1ccc(F)cc1,0.239,-1.25 (inactive),0.583 (inactive),1.28 (inactive),0.362 (inactive),1.32,0.259,0.245,-0.397,2.05
O=C(NN=C1C[C@@H](O)[C@@H](O)[C@@H]2[C@@H]3C(=O)N(C4CCCCC4)C(=O)[C@@H]3CC[C@H]12)OCc1ccccc1,0.476,0.0552 (inactive),-0.19 (inactive),0.338 (inactive),-0.0351 (inactive),0.0049,-0.082,0.118,0.416,-0.554
CC(C)CON=C1C[C@@H](O)[C@@H](O)[C@@H]2[C@@H]3C(=O)N(c4cccc(Oc5ccccc5)c4)C(=O)[C@@H]3CC[C@@H]12,0.0462,-1.26 (inactive),0.272 (inactive),-0.11 (inactive),0.0421 (inactive),0.977,-0.016,0.486,0.181,1.7
CCc1cc2c(nc1CC)CCN(CCC(C)=NO[C@H](C)c1cn([C@H](CO)Cc3ccccc3)nn1)C2,0.167,-0.225 (inactive),-0.374 (inactive),2.4 (inactive),0.406 (inactive),0.656,0.173,1.49,0.978,0.236
O=C(NN=C1C[C@@H](O)[C@@H](O)[C@@H]2[C@@H]3C(=O)N(Cc4ccccc4)C(=O)[C@@H]3CC[C@@H]12)OCc1ccccc1,-0.0896,-0.381 (inactive),-0.526 (inactive),0.248 (inactive),0.121 (inactive),-0.418,-0.239,0.815,0.819,-0.0067
O=C1C[C@@H](O)[C@@H](O)[C@@H]2[C@@H]3C(=O)N(C[C@@H]4CCCO4)C(=O)[C@@H]3CC[C@H]12,0.288,0.114 (inactive),0.54 (inactive),0.517 (inactive),-0.105 (inactive),0.168,-0.128,0.34,0.068,0.46
CC(=O)OC[C@H]1O[C@@H](ON=C(C)CCN2CCCc3nc(C)c(C)cc32)[C@H](OC(C)=O)[C@@H](OC(C)=O)[C@@H]1OC(C)=O,0.237,-2.36 (inactive),-0.731 (inactive),1.89 (inactive),-0.112 (inactive),0.345,-0.0626,-0.164,0.604,1.06
COC(=O)CC=C[C@@H](C)[C@@H](C=NOCC[C@@H]1C=C[C@H](OC(C)=O)[C@@H](COC(C)=O)O1)OC,0.38,0.309 (inactive),0.711 (inactive),-0.557 (inactive),0.0921 (inactive),-0.227,0.0565,0.563,0.359,0.19
CO[C@@H]1C=CCC(=O)N2CCC[C@H]2C(=O)OC[C@@H](C)C(=O)OC[C@H]1C,0.172,-0.0949 (inactive),-1.23 (inactive),-0.0234 (inactive),0.2 (inactive),-0.482,-0.0762,-0.0067,0.652,1.68
O=C(NN=C1C[C@@H](O)[C@@H](O)[C@@H]2[C@@H]3C(=O)N(C[C@@H]4CCCO4)C(=O)[C@@H]3CC[C@H]12)OCc1ccccc1,-0.222,0.348 (inactive),0.458 (inactive),-0.834 (inactive),-0.105 (inactive),0.281,-0.341,0.146,0.219,-0.824
CC(C)=NO[C@H](C)c1cn([C@H](CO)Cc2ccccc2)nn1,-0.179,-0.684 (inactive),0.159 (inactive),1.61 (inactive),0.112 (inactive),1.14,-0.0178,-0.232,0.015,-0.195
O=C1[C@H]2[C@H]3[C@H](O)[C@H](O)CC(=NOC[C@@H](O)COCc4ccco4)[C@@H]3CC[C@H]2C(=O)N1C[C@@H]1CCCO1,0.149,0.0304 (inactive),0.835 (inactive),-0.207 (inactive),-0.0793 (inactive),-0.0625,-0.263,3.22,3.3,1.59
CO[C@@H]1COC(=O)[C@@H](C)COC(=O)[C@@H](C)NC(=O)CC=C[C@@H]1C,0.102,-4.69 (inactive),-2.01 (inactive),-0.129 (inactive),-0.694 (inactive),-0.457,-0.246,1.65,0.717,1.51
C=COC[C@@H]1CN2[C@@H](CC[C@@H](C)[C@@H]2c2ccc(Br)cc2)C(=O)O1,-0.219,-2.67 (inactive),-1.06 (inactive),6.83 (inactive),-0.544 (inactive),-0.505,-0.253,0.348,-0.051,-0.211
O=C1C2=CC[C@H]3C(=O)N(c4cccc(Oc5ccccc5)c4)C(=O)[C@H]3[C@H]2[C@H](O)[C@@H]2O[C@H]12,0.0049,-6.01 (inactive),0.478 (inactive),0.699 (inactive),19.7 (active),0.284,-0.239,0.181,-0.111,0.264
COC(=O)CC=C[C@@H](C)[C@H](OCc1cccc(-c2ccccc2)c1)C1CCCCC1,-0.106,-0.44 (inactive),0.125 (inactive),0.68 (inactive),-0.198 (inactive),1.85,-0.176,0.439,-0.17,0.412
O=C1C=C[C@@H](O)[C@@H]2[C@@H]3C(=O)N(C[C@@H]4CCCO4)C(=O)[C@@H]3CC[C@@H]12,-0.142,-0.228 (inactive),0.477 (inactive),-0.295 (inactive),-0.593 (inactive),-0.029,-0.0424,0.294,0.462,0.159
CCN1C(=O)[C@H]2[C@H]3[C@H](O)[C@H](O)CC(=NOCC(C)C)[C@@H]3CC[C@H]2C1=O,-0.111,-0.101 (inactive),0.258 (inactive),-0.929 (inactive),-0.2 (inactive),0.017,0.038,0.729,0.634,1.31
CCOC(=O)[C@H](CC(C)C)NC(=O)CCC1CC(OC(=O)NCc2cccc3ccccc23)CC2(CCCC(COC(=O)NCCOC)O2)O1 (stereo not given in full),0.238,-1.3 (inactive),-0.656 (inactive),-0.526 (inactive),0.389 (inactive),0.0772,0.119,-0.114,0.753,1.03
COC(=O)[C@H]1O[C@@H](c2c(OC)c(OC)c(C)c(OC)c2OC)[C@H](C)[C@@H](O)[C@H]1C,0.2,0.299 (inactive),-0.895 (inactive),0.564 (inactive),1.12 (inactive),0.353,0.141,0.859,0.295,0.434
COc1cc(O)c(C(=O)C=Cc2ccc3c(c2)OCO3)c(OC)c1,0.0926,-2.56 (inactive),1.1 (inactive),0.286 (inactive),0.528 (inactive),-0.379,-0.0332,-0.404,-0.19,0.782
Cc1cc2c(nc1C)CCCCN2CC(C)ON=C1[C@H]2CCn3c(=O)n(-c4ccccc4)c(=O)n3[C@H]2[C@H](O)[C@@H]2O[C@H]12 (stereo not given in full),0.384,-0.299 (inactive),0.888 (inactive),-1.21 (inactive),-0.379 (inactive),-0.251,-0.125,-0.0459,-0.136,0.829
CCc1cc2c(nc1CC)CCN(CCC(C)=NO[C@H](C)c1cn([C@@H]3COC[C@H]3O)nn1)C2,-0.0763,0.401 (inactive),1.7 (inactive),0.238 (inactive),-0.183 (inactive),0.383,-0.0963,0.161,0.292,0.282
COC(=O)[C@@H]1CC[C@H](C)[C@@H](c2ccc(C)cc2)N1C(=O)c1ccc(C=NO[C@H](C)c2cn([C@H](CO)Cc3ccccc3)nn2)cc1,0.247,-0.63 (inactive),0.0292 (inactive),8.24 (active),0.371 (inactive),0.0407,0.288,0.278,0.277,0.682
C#CCCCON=C1C[C@@H](O)[C@@H](O)[C@@H]2[C@@H]3C(=O)N(c4cccc(Oc5ccccc5)c4)C(=O)[C@@H]3CC[C@H]12,-0.591,-0.593 (inactive),0.0591 (inactive),-0.57 (inactive),-0.236 (inactive),-0.77,-0.191,0.32,0.855,-1.01
C#CCCCON=C1C[C@@H](O)[C@@H](O)[C@@H]2[C@@H]3C(=O)N(Cc4ccccc4)C(=O)[C@@H]3CC[C@@H]12,0.087,-0.0439 (inactive),0.943 (inactive),-0.476 (inactive),0.174 (inactive),-0.382,-0.0675,0.103,0.0159,-0.523
COC(=O)[C@H](C)NC(=O)CCC1CC(OC(=O)NCc2ccc3c(c2)OCO3)CC2(CCCC(COC(=O)NCC3CCCCC3)O2)O1 (stereo not given in full),0.283,-0.643 (inactive),-0.112 (inactive),0.104 (inactive),1.35 (inactive),0.543,-0.0719,0.174,0.433,1.72
CC(C)CON=C1C[C@@H](O)[C@@H](O)[C@@H]2[C@@H]3C(=O)N(C(C)(C)C)C(=O)[C@@H]3CC[C@H]12,-0.147,0.419 (inactive),-0.208 (inactive),-0.116 (inactive),0.366 (inactive),-0.312,-0.125,0.324,0.329,-0.739
CCOC(=O)CCN1C(=O)[C@H]2[C@H]3[C@H](O)[C@H](O)CC(=NOCc4ccccc4)[C@H]3CC[C@H]2C1=O,0.14,0.223 (inactive),1.14 (inactive),-0.295 (inactive),-0.21 (inactive),0.758,0.0805,-0.296,-0.522,-0.212
